Source: PubChem BioAssay AID1347416 (National Center for Advancing Translational Sciences (NCATS), 2020)
The whole screen tested about 4,100 compounds, of which about 1,600 (39%) were called active. Inconclusive results (about 25%) are left out. The call rests on the fitted dose curve; in most records, active means well fitted inhibition curve with a large enough effect; inconclusive means small, poorly fitted or top-dose-only effect; inactive means no such curve, though single readings can be large or run the other way. This is one part of the list.

Assay: qHTS Validation assay for Inhibitors of Plasmodium falciparum Dd2 growth in vitro; further: nearly all actives have a fitted effect of over 70% in size
Conditions: P. falciparum Dd2 in RBCs, SYBR Green growth, 72 h; series mostly up to 28.7 µM; activity change, negative = inhibition: at the top concentration
Summary of the method: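 P. falciparum Dd2-infected red blood cells (2.5% hematocrit, 0.3% parasitemia) grown 72 h at 37 °C under 5% O2 with compounds in a titration, 29 uM to 0.5 nM final. Growth read as SYBR Green-1 fluorescence after ~16 h lysis; artesunate 300 nM as positive control.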
On the % scale 0 is the no-effect control and ±100 the full control effect; potency means the concentration at half of the fitted maximal effect.

Row | Structure (SMILES) | Potency | activity change, negative = inhibition
1 | COc1ccc(-c2nc3ccccc3s2)cc1NC(=O)c1cc2ccccc2o1 | – | -22% (inactive)
2 | COc1ccc(C(=O)c2nccc3cc(OC)c(OC)cc23)cc1OC | – | 8.83% (inactive)
3 | CCCCN(C)CCNC(=O)c1cc2c(-c3cccc(OC)c3)nn(C)c2s1 | 6.68 µM (active) | –
4 | O=C(CN1C2=NCCCN2c2ccccc21)c1ccc(Cl)cc1Cl | 6.68 µM (active) | –
5 | COc1ccc(C2=[N+](C)CCn3cccc32)c(OC)c1 | 10.6 µM (active) | –
6 | O=C(c1ccccc1F)N1CCC2(CC1)COc1ccccc1CN2 | 4.33 µM (active) | –
7 | CN(C)c1cccc(-c2nccc3c(=O)cc(-c4cn[nH]c4)oc23)c1 | – | -2.52% [at 43.1 µM] (inactive)
8 | Cc1ccc(C)n1-c1nnc(N2CCCC(C(=O)NCc3ccccc3)C2)s1 (stereo unspecified) | – | -8.48% (inactive)
9 | CC(C)Oc1ccc(CCc2n[nH]c(=S)n2Cc2ccccc2)cc1 | 5.31 µM (active) | –
10 | O=C1COCC2(CN(Cc3ccsc3)C2)CN1Cc1cccc(OC(F)(F)F)c1 | 17.2 µM (active) | –
11 | CCCOc1ccc(CCc2n[nH]c(=S)n2Cc2ccccc2)cc1 | 5.31 µM (active) | –
12 | Cc1ccc(Cn2nnc(C(=O)Nc3ccc(F)c(F)c3)c2N)cc1 | – | 6.12% (inactive)
13 | Cc1ccc(NC(=O)CCSc2nc(-c3ccco3)cc(C(F)(F)F)n2)cc1F | – | -6.22% (inactive)
14 | COc1ccccc1CCNC(=O)c1cccn1-c1nnc(N2CCCCC2)s1 | – | -6.38% (inactive)
15 | Cc1ccc(O)c([C@H](CCN(C(C)C)C(C)C)c2ccccc2)c1 | 4.22 µM (active) | –
16 | CCc1cccc2c(C(CC(=O)N3CCC(C)CC3)c3cccc(C)c3)c[nH]c12 (stereo unspecified) | 4.73 µM (active) | –
17 | COc1cccc(-c2cc3c(=O)n(CCNC(=O)COc4ccc(F)cc4)ccn3n2)c1 | – | 10.4% (inactive)
18 | Cc1noc(C)c1COC(=O)/C=C/c1ccc(Cl)cc1 | – | -11.8% (inactive)
19 | Cc1cccn2c(=O)c3cc(C(=O)NCCc4ccc(S(N)(=O)=O)cc4)n(C)c3nc12 | – | 52.4% (inactive)
20 | CCCCCCCn1c(NC(=O)CC)nc2ccccc21 | 16.8 µM (active) | –
21 | CCC(=O)N(C1CCOCC1)C1CCN(Cc2cccc(Cl)c2)CC1 | – | 9.38% (inactive)
22 | CCC(O)(CC)C(=O)NN(C(=O)Nc1csc2c1CCCC2)c1ccccc1 | 2.99 µM (active) | –
23 | COCc1nncn1C1CCN(C(=O)c2ccc(C)c(C)c2)CC1 | – | 26.5% (inactive)
24 | COc1ccc(-c2nc3sc(CCNC(=O)c4ccc(C(C)(C)C)cc4)c(C)n3n2)cc1 | 2.11 µM (active) | –
25 | Cc1nc(CCNC(=O)C2CC2)no1 | – | 12.3% (inactive)
26 | COc1ccc(C(=O)N2CCC(n3c(C)cnc3-c3ccccc3)CC2)c(OC)c1 | – | -11.3% (inactive)
